This is part of a sample that, as a whole, favours compounds with a hit. Of some 79,000 tested, about 15% had one in any assay. Activity calls are given as the source filed them. Cut-off read from the data, not from the text of the source: active = growth inhibition above about 70%; inactive = the rest.
Key:
[1] = NCI Yeast Anticancer Drug Screen. Data for the rad50 strain (AID 155);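 note: 0% = growth of vehicle-only cultures of the same strain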; details: S. cerevisiae rad50 strain growth inhibition; at 50.0 µM; stronger effect = higher value
Procedure, shortened: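 Genetically altered yeast (DNA repair pathway); compound treatment; growth inhibition vs vehicle ctrl.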

[2] = NCI Yeast Anticancer Drug Screen. Data for the mec2-1 strain (AID 157); details: S. cerevisiae mec2-1 strain, at 50.0 µM, stronger effect = higher value
Procedure, shortened: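 Mutant yeast (mec2-1) grown with compound; growth inhibition relative to vehicle control reported.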

[3] = NCI Yeast Anticancer Drug Screen. Data for the sgs1 mgt1 strain (AID 161);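 note: 0% = growth of cultures given vehicle only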; details: S. cerevisiae sgs1 mgt1 strain, at 50.0 µM, stronger effect = higher value
Procedure, shortened: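 Growth of a repair-deficient yeast mutant was monitored after compound treatment and expressed as inhibition relative to vehicle-treated cultures.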

[4] = NCI Yeast Anticancer Drug Screen. Data for the cln2 rad14 strain (AID 165);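 note: 0% = growth equal to vehicle treated cultures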; details: S. cerevisiae cln2 rad14 strain, at 50.0 µM, stronger effect = higher value
Procedure, shortened: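 Readout is yeast growth inhibition versus vehicle-treated controls, using a strain with cln2 and rad14 alterations exposed to compound.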

[5] = NCI Yeast Anticancer Drug Screen. Data for the bub3 strain (AID 167); details: S. cerevisiae bub3 mutant strain, at 50.0 µM, stronger effect = higher value
Procedure, shortened: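 Yeast carrying a defined mutation is treated with each compound, and growth is compared with that of vehicle-exposed cells to give inhibition.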

[6] = NCI Yeast Anticancer Drug Screen. Data for the mlh1 rad18 strain (AID 175); details: S. cerevisiae mlh1 rad18 strain growth inhibition; at 50.0 µM; stronger effect = higher value
Procedure, shortened: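 Genetically defined yeast (DNA repair-deficient) exposed to compounds; growth inhibition determined relative to vehicle.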

Measured: growth inhibition

O=C(Nc1ccc(Cl)c(Cl)c1)Nc1cccc2nsnc12
inactive: [1] 4.45% | [2] 7.35% | [3] -2.7% | [4] 13.2% | [5] -1.5% | [6] 26.2%

COc1ccc(C2COc3cc4c(cc3C2)OCO4)cc1 (stereo not given)
inactive: [1] -22.4% | [2] -26.1% | [3] -20.6% | [4] -2.3% | [5] 20.1% | [6] 4.9%

CCN1C(=O)/C(=C\c2coc3ccccc3c2=O)SC1=S
inactive: [1] -2.6% | [2] -34.7% | [3] 0.2% | [4] 0.5% | [5] -23.7% | [6] -0.2%

NC1C=NNC1=O (stereo not given)
inactive: [1] -11.1% | [2] -7.95% | [3] -9.5% | [4] -13.2% | [5] -10.1% | [6] -23.9%

O=c1nc(Nc2ccccc2)ccn1C1OC(CO)C(O)C1O (stereo not given)
inactive: [1] -7.95% | [2] 0.25% | [3] 0.2% | [4] 12% | [5] 7.55% | [6] 5.85%

Nc1ncnc2c1ncn2CCC(COCc1ccccc1)COCc1ccccc1
inactive: [1] 40.8% | [2] 0.4% | [3] 50.8% | [4] -10% | [5] 4.6% | [6] 11.7%

Oc1ccc(OCc2ccccc2)cc1CN1CCOCC1
inactive: [1] 17.2% | [2] 7.85% | [3] 27.3% | [4] 7.15% | [5] 22.9% | [6] 34.5%

COc1ccccc1C=NC12CC3CC(CC(C3)C1)C2
inactive: [1] -29.2% | [2] -12.6% | [3] 2.55% | [4] 1.9% | [5] -4.2% | [6] -16.6%

N#CSC1C=CS(=O)(=O)C1 (stereo not given)
inactive: [1] 44.6% | [2] 4.05% | [3] 19.6% | [4] -44.1% | [5] 3.55% | [6] 58.8%

O=C1C(=O)C(c2ccccc2)S(=O)(=O)C1c1ccccc1 (stereo not given)
inactive: [1] -5.3% | [2] -5.05% | [3] -6.3% | [4] 4.3% | [5] 7.55% | [6] 14.6%

CC1(C)COC(c2ccc(CC(Cc3ccc(C4(C(C)(C)C)OCC(C)(C)CO4)cc3)C(=O)O)cc2)(C(C)(C)C)OC1
inactive: [1] -7.25% | [2] -19.8% | [3] 3.1% | [4] 5.15% | [5] 3.8% | [6] 5.35%

NC(=O)C12CC3CC(CC(Br)(C3)C1)C2
inactive: [1] -7.9% | [2] -6.85% | [3] -8.25% | [4] 16.2% | [5] 2.5% | [6] -7.1%

COC(=O)/C=C/c1cccc([N+](=O)[O-])c1
inactive: [1] -3.55% | [2] -2.25% | [3] 20.7% | [4] -48.8% | [5] -0.7% | [6] -18.3%

O=c1cc(CC(O)(c2ccccc2)c2ccccc2)cc[nH]1
inactive: [1] 16.1% | [2] 3.8% | [3] -4.65% | [4] -10.8% | [5] -0.35% | [6] -1%

CCCCCCCCC(O)C(O)CCCCCCCCOC(=O)CCCCCCCCCCC(O)CCCCCC (stereo not given)
inactive: [1] 13.1% | [2] -8.65% | [3] -1.55% | [4] -9.7% | [5] -2.1% | [6] 18.4%

CC(=O)Cc1ccc([N+](=O)[O-])cc1
inactive: [1] -0.1% | [2] -9.25% | [3] -15.9% | [4] -41.7% | [5] 4.15% | [6] 12.2%

COc1cccc2c1C(=O)C=CC2=O
active: [1] 76.8% | [2] 80.7% | [3] 84.3% | [4] 87.2% | [5] 87.2% | [6] 91.8%

O=C(O)c1c(Cl)c(Cl)c(Cl)c(Cl)c1C(=O)Nc1ccccc1F
inactive: [1] -3.8% | [2] -19.2% | [3] 14.3% | [4] -118% | [5] 1.5% | [6] 0.6%

O=[N+]([O-])c1ccc(OS(=O)(=O)Cc2ccccc2)cc1
inactive: [1] 3.8% | [2] -9.35% | [3] 8.95% | [4] -36.6% | [5] 3.95% | [6] -9.25%

COc1ccc(-n2[nH]nc(C(N)=O)c2=O)cc1
inactive: [1] 7.6% | [2] -2.5% | [3] -33.4% | [4] -22.6% | [5] -24.6% | [6] -65%

Reference: PubChem BioAssay (NCI)
